From PubChem BioAssay (NCATS)
Results filed as inconclusive are left out. Calls of active or inactive are those of the source. Unless noted, calls follow the shape of the full dose curve.

Columns and labels:
[1] = qHTS assay for small molecule agonists of retinoid X receptor alpha signaling (AID 588544); conditions: HEK293T RXRa-UAS-bla, beta-lactamase reporter, 18 h; 530 nm emission;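 as to activation: 0% = DMSO basal wells and 100% = reference agonist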
[2] = target: Retinoic acid receptor RXR-alpha (Homo sapiens) (UniProt P19793); assay: as above; conditions: HEK293T RXRa-UAS-bla, beta-lactamase reporter, 18 h; series mostly up to 76.7 µM
Chain of Retinoic acid receptor RXR-alpha (Homo sapiens) (P19793 whole entry, looked up): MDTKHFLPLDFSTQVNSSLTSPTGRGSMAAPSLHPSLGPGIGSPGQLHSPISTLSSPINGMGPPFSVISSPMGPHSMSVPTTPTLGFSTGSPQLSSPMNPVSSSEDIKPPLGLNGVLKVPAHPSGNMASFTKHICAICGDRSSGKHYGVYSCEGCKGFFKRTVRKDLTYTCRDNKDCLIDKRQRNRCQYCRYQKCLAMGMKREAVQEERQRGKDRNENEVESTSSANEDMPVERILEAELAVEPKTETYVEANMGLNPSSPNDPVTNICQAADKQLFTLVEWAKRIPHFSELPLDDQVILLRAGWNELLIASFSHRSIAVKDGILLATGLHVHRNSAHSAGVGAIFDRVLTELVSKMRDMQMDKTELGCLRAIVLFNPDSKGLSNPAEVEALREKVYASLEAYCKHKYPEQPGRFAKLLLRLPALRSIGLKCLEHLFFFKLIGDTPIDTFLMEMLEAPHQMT

[3] = target: Thyroid hormone receptor beta (Homo sapiens) (UniProt P10828); assay: qHTS assay for small molecule agonists of thyroid hormone receptor beta signaling (AID 588545); conditions: TR-UAS-bla GripTite HEK 293, beta-lactamase ratio, agonist mode, 18 h, percent of T3 response, DMSO as zero; series mostly up to 76.7 µM;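 also: 0% = DMSO only and 100% = 10 nM T3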
Chain of Thyroid hormone receptor beta (Homo sapiens) (P10828 whole entry, looked up): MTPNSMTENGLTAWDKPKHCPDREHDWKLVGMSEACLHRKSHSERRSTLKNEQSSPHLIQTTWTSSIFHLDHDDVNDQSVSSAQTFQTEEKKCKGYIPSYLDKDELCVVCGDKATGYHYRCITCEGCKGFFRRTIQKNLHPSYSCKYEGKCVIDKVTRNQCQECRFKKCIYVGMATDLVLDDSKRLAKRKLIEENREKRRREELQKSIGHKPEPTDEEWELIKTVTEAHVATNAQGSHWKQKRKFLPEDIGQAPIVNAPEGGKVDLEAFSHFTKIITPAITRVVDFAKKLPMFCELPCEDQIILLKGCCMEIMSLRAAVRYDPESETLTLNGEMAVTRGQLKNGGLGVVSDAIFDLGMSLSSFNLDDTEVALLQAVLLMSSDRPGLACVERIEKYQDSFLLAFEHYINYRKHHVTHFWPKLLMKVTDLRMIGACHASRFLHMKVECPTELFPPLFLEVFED
Method in brief: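 Efficacy and EC50 values derive from Hill fits of qHTS titration data, normalized to 10 nM T3 and DMSO-only wells. HEK 293 reporter cells were stimulated for 18 hrs at 37 C, with beta-lactamase activity measured by CCF4 fluorescence.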

[4] = qHTS assay for small molecule antagonists of retinoid X receptor alpha signaling (AID 588546; active = well fitted inhibition curve with a large enough effect in the signal ratio, with a control signal flat, not every such curve was filed as active; the % refers to the signal ratio;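 also: cells stimulated with 9-cis-retinoic acid as agonist; % is scaled to controls: 0 for no effect and ±100 for the full control effect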); conditions: HEK293T RXRa-UAS-bla, beta-lactamase ratio, antagonist mode; measured here: W530 green channel, cytotoxicity proxy
Method in brief: (§1)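 Beta-lactamase reporter inhibition, read as CCF4 fluorescence ratio (ex 405, em 460/530 nm) after 2 h at RT. HEK293T UAS-bla cells, 2500/well, were stimulated with 9-cis-RA at 500 or 100 nM final alongside test compound for 18 h at 37 C.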

[5] = target: Retinoic acid receptor RXR-alpha (Homo sapiens) (UniProt P19793); assay: as above; conditions: HEK293T RXRa-UAS-bla, beta-lactamase ratio, antagonist mode
Method in brief: as §1

[6] = target: Thyroid hormone receptor beta (Homo sapiens) (UniProt P10828); assay: qHTS assay for small molecule antagonists of thyroid hormone receptor beta signaling (AID 588547; active = well fitted inhibition curve with a large enough effect in the signal ratio, with a control signal flat, not every such curve was filed as active; the % refers to the signal ratio;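 also: cells stimulated with 0.4 nM T3 agonist during compound exposure; % is scaled to controls: 0 for no effect and ±100 for the full control effect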); conditions: TR-UAS-bla HEK293, beta-lactamase ratio, antagonist mode, 18 h
Method in brief: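 TR-UAS-bla GripTite HEK293 cells in 2% charcoal/dextran FBS medium were preincubated 4 h at 37 C, given compound (0.59 nM to 92 uM) plus 0.4 nM T3 (final) for 18 h, then CCF4 for 2 h at RT; Hill fit gave IC50.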

[7] = target: Voltage-gated inwardly rectifying potassium channel KCNH2 (Homo sapiens) (UniProt Q12809); assay: qHTS Assay for Small Molecule Inhibitors of the Human hERG Channel Activity (AID 588834; active = well fitted inhibition curve with a large enough effect;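 also: top concentration of the series differs between compounds; % is scaled to controls: 0 for no effect and ±100 for the full control effect; lower thallium flux fluorescence means stronger hERG block; nearly all actives have a fitted effect of over 50% in size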); conditions: U2OS BacMam hERG, FluxOR thallium flux fluorescence; series mostly up to 92.2 µM
Chain of Voltage-gated inwardly rectifying potassium channel KCNH2 (Homo sapiens) (Q12809 whole entry, looked up): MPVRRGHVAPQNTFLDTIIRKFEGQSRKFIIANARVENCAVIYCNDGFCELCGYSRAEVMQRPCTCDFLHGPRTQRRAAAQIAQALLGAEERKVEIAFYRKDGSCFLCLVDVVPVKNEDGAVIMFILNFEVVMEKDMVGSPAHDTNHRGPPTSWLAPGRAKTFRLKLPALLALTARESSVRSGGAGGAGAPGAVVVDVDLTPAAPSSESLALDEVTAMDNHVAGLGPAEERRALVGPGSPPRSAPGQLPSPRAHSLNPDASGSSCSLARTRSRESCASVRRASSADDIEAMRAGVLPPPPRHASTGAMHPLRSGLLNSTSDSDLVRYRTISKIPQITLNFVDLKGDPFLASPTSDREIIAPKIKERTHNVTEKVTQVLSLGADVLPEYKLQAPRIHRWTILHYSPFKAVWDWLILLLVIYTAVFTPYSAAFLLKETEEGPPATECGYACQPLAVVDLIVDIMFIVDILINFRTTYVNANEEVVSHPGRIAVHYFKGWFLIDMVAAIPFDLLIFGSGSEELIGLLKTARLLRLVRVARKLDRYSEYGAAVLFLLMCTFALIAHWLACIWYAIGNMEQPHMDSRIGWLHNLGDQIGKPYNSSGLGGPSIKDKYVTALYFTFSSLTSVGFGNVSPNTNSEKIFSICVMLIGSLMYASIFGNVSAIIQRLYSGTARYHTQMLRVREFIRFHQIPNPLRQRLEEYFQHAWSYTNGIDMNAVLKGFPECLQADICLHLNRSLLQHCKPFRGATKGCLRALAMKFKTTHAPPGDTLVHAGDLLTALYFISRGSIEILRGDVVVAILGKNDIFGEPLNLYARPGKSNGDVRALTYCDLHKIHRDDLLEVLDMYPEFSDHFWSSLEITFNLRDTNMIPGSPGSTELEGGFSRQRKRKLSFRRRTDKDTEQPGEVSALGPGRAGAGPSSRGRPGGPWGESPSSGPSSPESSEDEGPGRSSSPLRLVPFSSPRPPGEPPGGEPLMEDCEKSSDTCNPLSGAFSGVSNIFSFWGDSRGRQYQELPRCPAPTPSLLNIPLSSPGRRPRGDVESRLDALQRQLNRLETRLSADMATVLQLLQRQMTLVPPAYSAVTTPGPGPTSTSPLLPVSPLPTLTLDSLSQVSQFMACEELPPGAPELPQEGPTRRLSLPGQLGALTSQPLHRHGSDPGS
Method in brief: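 Step 1: BacMam hERG transduction of U2OS, 4 hrs RT. Step 2: overnight 37 °C, plate 2000 cells/well, 4 hr. Step 3: FluxOR load, compound 10 min, stimulate, read fluorescence.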

[8] = qHTS assay for small molecule agonists of the antioxidant response element (ARE) signaling pathway (AID 651741; active = well fitted activation curve with a large enough effect in the signal ratio; the % refers to the signal ratio; also: potency is read from the fitted curve at half-maximal effect; as to activation: % of control where 0% means no effect); conditions: HepG2 ARE-bla reporter, beta-lactamase FRET ratio, 16 h; series mostly up to 96 µM
Method in brief: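 Reporter: beta-lactamase under ARE, stably in HepG2. Exposure: 16 h, 37 C, compounds delivered in DMSO by pin tool after 5 h cell preincubation. Readout: FRET substrate fluorescence after 2 h at RT.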

[9] = qHTS assay for small molecule activators of the p53 signaling pathway (AID 651743; active = well fitted activation curve with a large enough effect in the signal ratio, not every such curve was filed as active; the % refers to the signal ratio; also: % of control where 0% means no effect); conditions: HCT-116 p53RE-bla, beta-lactamase FRET ratio, 16 h; stronger effect = higher value
Method in brief: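 Agonist-mode quantitative HTS in HCT-116 cells carrying a p53-response-element beta-lactamase reporter; 16 h compound treatment at 37 C, then FRET substrate loading for 2 h at room temperature and fluorescence read.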

[10] = qHTS assay for small molecule activators of the nuclear factor-kappa B (NF-kB) signaling pathway (AID 651749; active = well fitted activation curve with a large enough effect in the signal ratio; the % refers to the signal ratio; also: % of control where 0% means no effect); conditions: NF-kB-bla ME-180 cells, beta-lactamase FRET ratio, 16 h; stronger effect = higher value
Method in brief: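 Human ME-180 cervical cells with an NF-kB-bla construct; compounds added via 23 nL pin transfer, DMSO as vehicle; incubation 16 hr. Reporter activity measured by FRET disruption.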

O=[N+]([O-])c1cccc(Cl)c1
-3.93%: max response [4]
inactive: outcome [2] | outcome [3] | max response [5] 7.77% | activity change % (negative = inhibition) [6] -12.9% | Potency [7] | Potency [8] | activation [9] -3.73% | activation [10] 0.464%
-8.32%: max response [1]

CC(=O)CCc1ccccc1
inactive: outcome [2] | outcome [3] | max response [5] 0.594% | activity change % (negative = inhibition) [6] 12% | Potency [7] | Potency [8] | activation [9] -1.61% | activation [10] 0.0566%
-0.836%: max response [4]
-7.54%: max response [1]

CC(C)(O)C(=O)O
-2.22%: max response [1]
inactive: outcome [2] | outcome [3] | max response [5] 3.29% | activity change % (negative = inhibition) [6] 8.51% | Potency [7] | Potency [8] | activation [9] -1.64% | activation [10] -0.233%
2.28%: max response [4]

CCC=O
2.22%: max response [1]
inactive: outcome [2] | outcome [3] | max response [5] 0.991% | activity change % (negative = inhibition) [6] -3.74% | Potency [7] | Potency [8] | activation [9] -0.942% | activation [10] -1.21%
-6.66%: max response [4]

C1COC1
-1.49%: max response [1]
inactive: outcome [2] | outcome [3] | max response [5] 0.231% | activity change % (negative = inhibition) [6] 14.8% | Potency [7] | Potency [8] | activation [9] 0.23% | activation [10] -0.645%
-8.83%: max response [4]

Cc1cccc2ccccc12
-10.1%: max response [4]
-13.1%: max response [1]
inactive: outcome [2] | outcome [3] | max response [5] 0.915% | activity change % (negative = inhibition) [6] 12.2% | Potency [7] | Potency [8] | activation [9] -1.93% | activation [10] -1.12%

COC(=O)CCC(=O)OC
1.7%: max response [4]
inactive: outcome [2] | outcome [3] | max response [5] 6.03% | activity change % (negative = inhibition) [6] 1.67% | Potency [7] | Potency [8] | activation [9] -2.9% | activation [10] 0.407%
-2.46%: max response [1]

Cc1ccc(S(=O)(=O)NC2CCCCC2)cc1
-12.2%: max response [1]
inactive: outcome [2] | outcome [3] | max response [5] 11.2% | activity change % (negative = inhibition) [6] -0.348% | Potency [7] | Potency [8] | activation [9] -2.24%
-7.45%: max response [4]

FC(F)(F)c1cccc(Cl)c1
inactive: outcome [2] | outcome [3] | max response [5] 6.29% | activity change % (negative = inhibition) [6] -4.74% | Potency [7] | Potency [8] | activation [9] -1.63%
-1.24%: max response [1]
3.78%: max response [4]

COc1ccc(N)c(C)c1
-12.9%: max response [1]
inactive: outcome [2] | outcome [3] | max response [5] 8.01% | activity change % (negative = inhibition) [6] -12.3% | Potency [7] | Potency [8] | activation [10] -0.857%
-2.69%: max response [4]

CC1CCC2CC1C2(C)C (stereo unspecified)
-0.475%: max response [1]
8.6%: max response [4]
inactive: outcome [2] | outcome [3] | max response [5] 9.66% | activity change % (negative = inhibition) [6] 12.3% | Potency [7] | Potency [8] | activation [9] -0.467% | activation [10] -0.9%

Cc1ccccc1C=O
9.24%: max response [4]
-10.4%: max response [1]
inactive: outcome [2] | outcome [3] | max response [5] 9.95% | activity change % (negative = inhibition) [6] 20.8% | Potency [7] | activation [9] 3.12%

CCCCC(C=O)CC (stereo unspecified)
4.08%: max response [1]
2.69%: max response [4]
inactive: outcome [2] | outcome [3] | max response [5] 7.22% | activity change % (negative = inhibition) [6] 14.6% | Potency [7] | Potency [8] | activation [10] -0.855%

O=C(O)CCSSCCC(=O)O
inactive: outcome [2] | outcome [3] | max response [5] -2.74% | activity change % (negative = inhibition) [6] -3.23% | Potency [7] | Potency [8] | activation [10] -1.14%
-12%: max response [4]
1.51%: max response [1]

CCC(C)(C)OC
inactive: outcome [2] | outcome [3] | max response [5] 17% | activity change % (negative = inhibition) [6] -6.68% | Potency [7] | Potency [8] | activation [10] -0.279%
-18.1%: max response [4]
10.3%: max response [1]

ICCc1ccccc1
inactive: outcome [2] | outcome [3] | max response [5] 22.3% | activity change % (negative = inhibition) [6] 3.09% | Potency [7] | Potency [8] | activation [9] -3.45% | activation [10] -1.75%
-3.71%: max response [4]
3.08%: max response [1]

N#CCc1ccccc1[N+](=O)[O-]
inactive: outcome [2] | outcome [3] | max response [5] -6.12% | activity change % (negative = inhibition) [6] -13.4% | Potency [7] | activation [9] -2.66% | activation [10] -0.713%
-1.87%: max response [1]
active: Potency [8] 42.2 µM
20.6%: max response [4]

CCOCCOCC
-9.02%: max response [4]
inactive: outcome [2] | outcome [3] | max response [5] 1.41% | activity change % (negative = inhibition) [6] 12.3% | Potency [7] | Potency [8] | activation [9] 0.0371% | activation [10] -0.436%
-9.35%: max response [1]

CCCOCC(C)OCC(C)O (stereo unspecified)
-4.87%: max response [4]
inactive: outcome [2] | outcome [3] | max response [5] 13.7% | activity change % (negative = inhibition) [6] 6.45% | Potency [7] | Potency [8] | activation [9] -5.61% | activation [10] -1.44%
-0.324%: max response [1]

CC(C)(C)OCC1CO1 (stereo unspecified)
inactive: outcome [2] | outcome [3] | max response [5] -4.17% | activity change % (negative = inhibition) [6] 13.4% | Potency [7] | activation [9] 0.176%
-14.1%: max response [1]
-6.46%: max response [4]

CCCCCCC(=O)O
-3.5%: max response [1]
inactive: outcome [2] | outcome [3] | max response [5] 7.92% | activity change % (negative = inhibition) [6] -7.74% | Potency [7] | activation [9] -5.16%
-1.09%: max response [4]

C=Cc1ccccc1C=C
inactive: outcome [2] | outcome [3] | max response [5] -4.16% | activity change % (negative = inhibition) [6] -4.38% | Potency [7] | activation [9] -1.45%
-7.36%: max response [1]
-3.83%: max response [4]
